RORg inh: blocks mouse ROR gamma transcriptional activity; Drosophila S2 Gal4-RORgamma UAS-luciferase reporter, 20 h; Potency, µM (top dose mostly 53.6 µM), most hits filed as inhibitors; hit rate 5.4% among 310,000; further: nearly all actives have a fitted effect of over 60% in size
Target sequence (P51450 whole entry, looked up, the tested form may be a part): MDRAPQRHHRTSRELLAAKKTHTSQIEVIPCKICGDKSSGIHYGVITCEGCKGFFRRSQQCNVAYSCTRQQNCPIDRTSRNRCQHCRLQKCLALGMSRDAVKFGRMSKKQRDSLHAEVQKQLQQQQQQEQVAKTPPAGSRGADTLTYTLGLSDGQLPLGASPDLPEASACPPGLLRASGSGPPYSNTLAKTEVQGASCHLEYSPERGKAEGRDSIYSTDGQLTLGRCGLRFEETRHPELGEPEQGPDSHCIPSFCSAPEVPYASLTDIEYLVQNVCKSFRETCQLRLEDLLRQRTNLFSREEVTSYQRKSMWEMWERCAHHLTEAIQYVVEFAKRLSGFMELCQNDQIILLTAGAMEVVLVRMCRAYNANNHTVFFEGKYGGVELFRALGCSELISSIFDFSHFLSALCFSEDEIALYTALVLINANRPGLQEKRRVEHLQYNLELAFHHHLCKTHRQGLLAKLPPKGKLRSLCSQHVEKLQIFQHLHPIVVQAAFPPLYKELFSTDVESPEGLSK
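Stably transfected Drosophila Schneider cells are the test system, with ROR gamma fused to Gal4 and luciferase under UAS control; luminescence is read after 20 hr of 700 uM copper sulfate induction at ambient temperature.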
DT40 TDP1 CPT: growth inhibition of DT40 Tdp1-/-;hTDP1 cells with camptothecin (screen for TDP1 inhibitors) | chicken DT40 Tdp1-/-;hTDP1 cells + 20 nM CPT, ATP luminescence, 48 h | Potency, µM (doses to about 46.2 µM), hits mostly inhibitors | hit rate 12% among 420,000 | AID 686979; further: nearly all actives have a fitted effect of over 55% in size
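Cell growth measured by CellTiter-Glo luminescence after a minimum 48 h, 37 C compound exposure with 20 nM CPT in Tdp1-knockout DT40 cells stably expressing hTDP1, seeded 400/well; qHTS titration format.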
DT40 TDP1 no CPT: qHTS for Inhibitors of human tyrosyl-DNA phosphodiesterase 1 (TDP1): qHTS in cells in absence of CPT | DT40 Tdp1-/- hTDP1 cells, no CPT, ATP luminescence, 48 h | Potency, µM (highest dose often 46.2 µM), usual class: inhibitors | hit rate 15% among 420,000 | AID 686978, 2013; further: nearly all actives have a fitted effect of over 55% in size
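Luminescent ATP content (CellTiter-Glo) served as the growth readout. Knockout chicken DT40 cells expressing human TDP1 were exposed to compounds without camptothecin for a minimum 48 hr at 37 °C.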
TDP1 block: blocks human tyrosyl-DNA phosphodiesterase 1 | Q9NUW8 | recombinant TDP1, AlphaScreen DNA substrate cleavage | Potency, µM (titrated, usually from 130 µM), hits mostly inhibitors | hit rate 0.28% among 350,000; further: nearly all actives have a fitted effect of over 40% in size
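Steps: enzyme plus compound, 15 min RT; add biotin/phosphotyrosine-FITC oligonucleotide (15 nM final), react 5 min; add donor/acceptor beads (10 ug/ml final), 10 min; read AlphaScreen. Tdp1 at 1 nM final.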
Gal4-VP16 FLuc: counter-screen for ROR gamma inhibitors: Gal4-VP16 reporter | hit rate 3.5% among 310,000 | Drosophila S2 Gal4-VP16 UAS-luciferase, luminescence, 20 h | AID 2546 | Potency, µM (doses to about 53.6 µM), actives largely listed as inhibitors;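 further: Gal4-VP16 expression switched on by copper sulfate through the metallothionein promoter; nearly all actives have a fitted effect of over 50% in size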
A number is an active result; - = inactive; ? = inconclusive; . = not tested or not shown; [ ] = remark or other dose. This is a sample that favours compounds with a hit; in the whole collection about 19% have one here. The call rests on the fitted dose curve; in most records, active means well fitted curve in the direction sought with a large enough effect; inconclusive means small, poorly fitted or top-dose-only effect, or another doubt; inactive means no such curve, though single readings can be large; an effect the other way counts as inactive or inconclusive.

SMILES | RORg inh | DT40 TDP1 CPT | DT40 TDP1 no CPT | TDP1 block | Gal4-VP16 FLuc
O=C1CCCC/C=C\C[C@H](CC(=O)N(CCO)Cc2ccccc2)C(=O)N2CCC[C@@H]2CO1 | . | 16µM | ? | - | .
COc1ccccc1CC(=O)N1CCN(c2cccc(C(F)(F)F)c2)CC1 | - | 23µM | 13µM | - | ?
COc1ccc(N2C(=O)C3CCCN3C2c2cc(OC)c(OC)c(OC)c2)cc1 (configuration not stated) | - | - | - | - | -
COc1cccc(C(=O)NC2CC3CCCC(C2)N3Cc2ccc(F)cc2)c1 (configuration not stated) | . | - | ? | . | .
CN(CC(=O)N1CCN(c2ccccc2F)CC1)S(=O)(=O)c1cnc[nH]1 | - | - | - | - | -
Cc1ccc(S(=O)(=O)N2CCC(c3nnc(-c4cccc(C)c4)o3)CC2)cc1 | . | 3.66µM | 3.66µM | - | .
CCOc1ccc(NC(=S)NC(=O)c2cncc(Br)c2)cc1 | . | - | - | . | .
Cc1onc(-c2ccccc2Cl)c1C(=O)NC(=S)NCCc1ccccc1 | 10µM | - | - | - | 20µM
Cc1ccc(S(=O)(=O)N(C)Cc2ccc(C(=O)N/N=C/c3ccc(OC(F)F)cc3)cc2)cc1 | - | 15µM | 21µM | - | -
COc1cccc(/C=N/NC(=O)c2ccc3nc[nH]c3c2)c1O | - | ? | - | . | -
COCCN1Cc2cccc(C(=O)N3CCN(c4cc(C)ccc4C)CC3)c2C1=O | - | ? | ? | - | -
O=C(O)Cn1nnnc1SCC(=O)Nc1ccccc1F | - | - | - | - | -
O=C(/C=C/c1ccc(O)c(O)c1)c1ccccc1O | - | 12µM | ? | - | ?
CCCCn1c(SCc2cccnc2)nc2c1c(=O)n(C)c(=O)n2C | ? | 13µM | 16µM | - | -
c1ccc(COc2ncnc3c2ncn3CCCN2CCN(c3ccccn3)CC2)cc1 | . | ? | 16.4µM | . | .
COc1cc(OC)c(OC)cc1C#N | - | - | - | - | -
COc1ccc(OC)c(NC(=O)c2cccc(N3C(=O)C4C5CCC(C5)C4C3=O)c2)c1 (configuration not stated) | - | 23µM | 16µM | - | -
CC(C)C(C(=O)NCC1CCCO1)N(C(=O)CNS(=O)(=O)c1ccc(F)cc1)c1ccccc1 (configuration not stated) | - | - | - | . | -
O=C(/C=C/c1ccco1)NC(=S)Nc1cc(C(F)(F)F)ccc1N1CCOCC1 | 6.31µM | - | ? | - | ?
O=C(CN1CCC(n2nnc3cc(F)ccc32)CC1)Nc1ccccc1N1CCOCC1 | - | 16µM | 18µM | - | -
CCOC(=O)c1c(NC(=O)/C=C/C(=O)O)sc(C)c1-c1ccc(F)cc1 | ? | ? | ? | . | -
Cc1ccc(CN(C(=O)c2cc(=O)c3cc(C)cc(C)c3o2)C2CCS(=O)(=O)C2)cc1 (configuration not stated) | - | ? | 18.4µM | - | -
COc1cccc(CC2(CO)CCCN(Cc3c(C)cc(C)cc3-n3cccn3)C2)c1 (configuration not stated) | - | 21µM | 15µM | . | -
C[C@H](CO)N1C[C@H](C)[C@@H](CN(C)C(=O)Nc2ccccc2)Oc2c(NC(=O)Nc3ccc4c(c3)OCO4)cccc2C1=O | . | 13µM | ? | - | .
Cc1ccnc(NS(=O)(=O)c2ccc(N3C(=O)Nc4ccccc4N3O)cc2)c1 | - | - | - | - | -
SMILES | RORg inh | DT40 TDP1 CPT | DT40 TDP1 no CPT | TDP1 block | Gal4-VP16 FLuc
ON=C1c2ccccc2-c2ccc(F)cc21 | . | ? | 18µM | . | .
C[C@]12c3[nH]c4ccccc4c3CCN1C(=O)C(CC(=O)NCCc1ccccn1)C[C@@H]2C(=O)N1CCCCC1 (some centres not stated) | . | - | ? | - | .
O=C(O)/C=C/C(=O)Nc1ccc(Cl)c(C(=O)O)c1 | - | - | - | . | -
CC(C)(C)NC(=O)C(c1cccc2ccccc12)n1c(=O)c(-c2ccccc2)nc2ccccc21 (configuration not stated) | . | 21µM | 0.13µM | . | .
CC1COC(=C2C(=O)OCC2C)C1 (configuration not stated) | . | - | - | . | .
CC(C)C(=O)N[C@H]1CCC2C3CC=C4C[C@@H](O)CC[C@]4(C)C3CC[C@@]21C (some centres not stated) | . | - | ? | - | .

Bioassay records: PubChem, National Center for Advancing Translational Sciences (NCATS)
